The nature of experiment [1]: antimalarial activity against Dd2 strain (AID 2302;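 active = growth inhibition above 50% at the single 2 µM test dose, taken to imply half-maximal potency below 2 µM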;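 note: 0% = DMSO untreated growth and 100% = chloroquine plus artemisinin killed control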). The following applies: P. falciparum Dd2 in RBCs, LDH growth readout, 72 h; at 2 µM; hits give high values.
A short description of experiment [2]: human hepatoma cell viability loss – ATP luminescence, cytotoxicity control for P. falciparum antimalarial project, primary screen (AID 2303;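 active = inhibition above 50%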;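 note: 0% = DMSO wells and 100% = digitonin-killed cells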). The following applies: HepG2 viability, 24-48 h, at 10 µM, hits give high values.
Experiment [3] addresses L-lactate dehydrogenase (Plasmodium falciparum (isolate CDC / Honduras)) (UniProt Q27743). Nature of the experiment: PfLDH activity inhibition – cell lysate, 3D7 strain, counter-screen for P. falciparum growth inhibition project (AID 2304).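 Note: 0% = vehicle and 100% = reference inhibitor.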 The following applies: P. falciparum 3D7 crude extract, LDH APAD/NBT absorbance; at 2 µM; hits give high values.
Experiment [4] in a line: inhibition of 3D7 malaria parasite growth – strain 3D7 (AID 2306).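 Note: 0% = DMSO wells and 100% = chloroquine plus artemisinin control wells.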 The following applies: P. falciparum 3D7 erythrocytic growth, LDH absorbance, 72 h; at 2 µM; hits give high values.
The target in experiment [5] is Calcium-dependent protein kinase 1 (Plasmodium falciparum (isolate 3D7)) (UniProt P62344). Nature of the experiment: PfCDPK1 kinase inhibitors, biochemical, TCAMS library (AID 1159585; cut-off not given, nearly all actives have IC50 up to about 0.98 µM;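 note: inhibitors leave more ATP so luminescence rises with inhibition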). The note with it: recombinant PfCDPK1, Kinase-Glo ATP depletion luminescence. For orientation: In Kinase-Glo more light means more ATP remaining.
In experiment [6] the target is Plasmodium falciparum protein kinase 6 (PK6, PF3D7_1337100) (UniProt Q8IDW1). Nature of the experiment: PfPK6 kinase inhibitors, biochemical, TCAMS library (AID 1159586). The note with it: recombinant PfPK6, Kinase-Glo ATP depletion luminescence.
Experiment [7] addresses Protein kinase 7 (PK7), Plasmodium falciparum 3D7 (PF3D7_0213400) (UniProt Q7YTF7). Nature of the experiment: inhibition of Plasmodium PK7 catalytic activity – biochemical, TCAMS antimalarial set, Kinase-Glo luminescence (AID 1159587). The note with it: recombinant PfPK7, Kinase-Glo ATP depletion luminescence.
The target in experiment [8] is Calcium-dependent protein kinase 4 (Plasmodium falciparum (isolate 3D7)) (UniProt Q8IBS5). Nature of the experiment: PfCDPK4 kinase inhibitors, biochemical, TCAMS library (AID 1159588; cut-off not given, nearly all actives have IC50 up to about 0.91 µM). The note with it: recombinant PfCDPK4, Kinase-Glo ATP depletion luminescence.

A number with no mark means an inactive call. For part of these data: Measured potencies and affinities stand elsewhere. Activity calls are given as the source filed them. Unless noted, the rule behind the calls is not given here.

Protein kinase 7 (PK7), Plasmodium falciparum 3D7 (PF3D7_0213400), sequence (Q7YTF7 1-343): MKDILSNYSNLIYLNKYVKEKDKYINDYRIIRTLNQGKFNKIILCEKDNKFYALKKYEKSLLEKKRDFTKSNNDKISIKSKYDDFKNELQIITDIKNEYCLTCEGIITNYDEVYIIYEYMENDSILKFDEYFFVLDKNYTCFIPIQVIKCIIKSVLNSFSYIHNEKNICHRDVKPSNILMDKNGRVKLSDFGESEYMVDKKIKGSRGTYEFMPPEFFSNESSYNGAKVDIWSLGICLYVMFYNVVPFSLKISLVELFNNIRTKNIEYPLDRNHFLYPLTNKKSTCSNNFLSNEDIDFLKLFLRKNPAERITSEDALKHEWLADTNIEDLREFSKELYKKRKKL
Calcium-dependent protein kinase 4 (Plasmodium falciparum (isolate 3D7)), sequence (Q8IBS5 whole entry, looked up): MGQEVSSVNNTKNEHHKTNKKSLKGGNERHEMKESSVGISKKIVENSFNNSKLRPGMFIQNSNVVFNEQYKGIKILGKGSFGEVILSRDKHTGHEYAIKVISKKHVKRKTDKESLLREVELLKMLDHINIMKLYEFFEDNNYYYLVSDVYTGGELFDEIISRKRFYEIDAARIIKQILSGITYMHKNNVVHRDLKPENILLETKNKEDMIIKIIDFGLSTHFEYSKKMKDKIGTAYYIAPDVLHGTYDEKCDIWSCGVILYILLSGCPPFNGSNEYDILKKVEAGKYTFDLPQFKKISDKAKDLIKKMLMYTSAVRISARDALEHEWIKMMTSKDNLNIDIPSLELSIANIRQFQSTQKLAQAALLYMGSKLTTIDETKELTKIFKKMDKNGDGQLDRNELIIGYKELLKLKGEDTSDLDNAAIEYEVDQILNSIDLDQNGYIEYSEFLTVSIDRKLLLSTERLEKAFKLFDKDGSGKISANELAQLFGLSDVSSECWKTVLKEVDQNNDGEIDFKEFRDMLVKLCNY
L-lactate dehydrogenase (Plasmodium falciparum (isolate CDC / Honduras)), sequence (Q27743 whole entry, looked up): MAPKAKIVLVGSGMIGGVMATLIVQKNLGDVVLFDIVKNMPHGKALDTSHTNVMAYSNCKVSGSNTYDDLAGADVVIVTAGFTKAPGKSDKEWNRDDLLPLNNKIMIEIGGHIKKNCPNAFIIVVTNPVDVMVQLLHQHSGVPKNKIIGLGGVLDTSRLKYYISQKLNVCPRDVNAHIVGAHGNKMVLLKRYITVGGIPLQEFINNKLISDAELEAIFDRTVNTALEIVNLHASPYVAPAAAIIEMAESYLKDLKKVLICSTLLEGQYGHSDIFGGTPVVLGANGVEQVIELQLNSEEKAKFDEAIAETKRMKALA
Calcium-dependent protein kinase 1 (Plasmodium falciparum (isolate 3D7)), sequence (P62344 whole entry, looked up): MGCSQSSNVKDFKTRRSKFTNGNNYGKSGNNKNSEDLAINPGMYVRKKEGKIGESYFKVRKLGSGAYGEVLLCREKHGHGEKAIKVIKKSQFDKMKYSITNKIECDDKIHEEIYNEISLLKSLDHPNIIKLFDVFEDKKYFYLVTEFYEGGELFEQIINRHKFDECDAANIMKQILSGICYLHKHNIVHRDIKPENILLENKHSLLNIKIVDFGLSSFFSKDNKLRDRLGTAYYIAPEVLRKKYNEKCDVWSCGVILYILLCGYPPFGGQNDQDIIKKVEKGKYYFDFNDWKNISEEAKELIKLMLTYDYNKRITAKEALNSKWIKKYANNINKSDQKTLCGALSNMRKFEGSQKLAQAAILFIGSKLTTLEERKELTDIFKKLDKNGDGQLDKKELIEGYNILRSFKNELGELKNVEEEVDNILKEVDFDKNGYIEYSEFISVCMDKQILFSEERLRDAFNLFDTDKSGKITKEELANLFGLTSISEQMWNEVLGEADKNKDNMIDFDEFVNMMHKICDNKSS
Plasmodium falciparum protein kinase 6 (PK6, PF3D7_1337100), sequence (Q8IDW1 1-305): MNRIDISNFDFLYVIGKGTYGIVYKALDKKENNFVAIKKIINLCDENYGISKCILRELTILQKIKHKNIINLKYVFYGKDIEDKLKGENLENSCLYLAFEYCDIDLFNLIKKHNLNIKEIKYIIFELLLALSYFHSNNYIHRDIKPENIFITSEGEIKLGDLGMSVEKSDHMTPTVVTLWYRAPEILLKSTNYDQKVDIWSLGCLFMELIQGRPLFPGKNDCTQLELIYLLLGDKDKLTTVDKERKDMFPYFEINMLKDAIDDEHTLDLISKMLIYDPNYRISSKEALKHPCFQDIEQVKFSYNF

In general, inhibition refers to the relative decrease from the control value, in per cent. As for `CC(=O)Oc1cc(OCc2ccccc2)c(OC(C)=O)c(OCc2ccccc2)c1`, the growth inhibition was 78% (active) in experiment [1] and 94% (active) in experiment [4]. The inhibition in experiment [2] was 11%; in experiment [3], 1%. Besides, the result in experiment [5], in experiment [6], in experiment [7] and in experiment [8] was inactive.

With `Cc1cccc(C)c1N1CCN(C2CCC(NC(=O)/C=C/c3ccccc3)CC2)CC1` (stereo not drawn), the growth inhibition was 34% in experiment [1] and 83% (active) in experiment [4]. Also, the inhibition in experiment [2] was 38%; in experiment [3] it was -2%. Further, the result in experiment [5], in experiment [6], in experiment [7] and in experiment [8] was inactive.

Regarding `O=C(Nc1cccc(CN2CCN(C(=O)c3ccccc3)CC2)c1)c1cccs1`, the growth inhibition was 97% (active) in experiment [1] and 95% (active) in experiment [4]. Also, the inhibition in experiment [2] was 15%; in experiment [3], 1%. The result in experiment [5], in experiment [6], in experiment [7] and in experiment [8] was inactive.

Consider `O=C(Nc1ccc2c(c1)OCCO2)c1cc(-c2cccnc2)nc2ccc(Cl)cc12`, for which the growth inhibition in experiment [1] was 27%; in experiment [4] it was 95% (active). Moreover, the inhibition in experiment [2] is 2%; in experiment [3] it was -1%. The outcome in experiment [5], in experiment [6], in experiment [7] and in experiment [8] was inactive.

Turning to `O=C(c1cccc(-c2cccc(-c3nc4ccccc4[nH]3)c2)c1)N1CCCCC1CN1CCC(O)C1` (stereo not drawn), the growth inhibition is 56% (active) in experiment [1] and 100% (active) in experiment [4]. In addition, the inhibition in experiment [2] is 66% (active); in experiment [3], 2%. For the same compound, the outcome in experiment [5], in experiment [6], in experiment [7] and in experiment [8] was inactive.

For the compound `O=C(N1CCN(c2ccnc3cc4c(cc23)N(Cc2ccccc2)CC4)CC1)C(F)(F)F`, the growth inhibition in experiment [1] and in experiment [4] was 100% (active) in each case. The inhibition in experiment [2] is 8%; in experiment [3] it was 3%. Moreover, the result in experiment [5], in experiment [6], in experiment [7] and in experiment [8] was inactive.

In the case of `COc1cc(Nc2ccc3cc(S(=O)(=O)N4CCCCC4C)ccc3n2)cc(OC)c1OC` (stereo not drawn), the growth inhibition in experiment [1] was 78% (active); in experiment [4], 88% (active). Further, the values for the inhibition in experiment [2] and in experiment [3] were -5% and -1%, respectively. Moreover, the outcome in experiment [5], in experiment [6], in experiment [7] and in experiment [8] was inactive.

With `Cc1cc(C)c(NC(=O)NC2CCN(CCCCCNC(=O)/C=C/c3ccc(Cl)c(Cl)c3)C2)c(C)c1` (stereo not drawn), the growth inhibition in experiment [1] was 48%; in experiment [4], 99% (active). Also, the inhibition is 23% in experiment [2] and 1% in experiment [3]. Moreover, the result in experiment [5], in experiment [6], in experiment [7] and in experiment [8] was inactive.

For the compound `CCCCCCNC(=O)C1Cc2c([nH]c3ccc(Br)cc23)C2(CCN(Cc3ccccc3)CC2)N1` (stereo not drawn), the growth inhibition in experiment [1] is 75% (active); in experiment [4] it was 100% (active). The inhibition is 100% (active) in experiment [2] and 6% in experiment [3]. For the same compound, the result in experiment [5], in experiment [6], in experiment [7] and in experiment [8] was inactive.

Consider `C=CCC(C(=O)Nc1ccnc2ccc(OC)cc12)C1CCN(CCCCCCC)CC1` (stereo not drawn), for which the growth inhibition is 84% (active) in experiment [1] and 86% (active) in experiment [4]. Moreover, the inhibition in experiment [2] is 20%; in experiment [3] it was -7%. Also, the result in experiment [5], in experiment [6], in experiment [7] and in experiment [8] was inactive.

As for `CCN(CC)CCNc1ccnc2c3ccccc3n(C)c12`, the growth inhibition in experiment [1] was 99% (active); in experiment [4], 101% (active). The figures for the inhibition in experiment [2] and in experiment [3] were 14% and -4%, respectively. The outcome in experiment [5], in experiment [6], in experiment [7] and in experiment [8] was inactive.

With `CN(C)CCN(Cc1ccccc1)c1ccc([N+](=O)[O-])cc1C(F)(F)F`, the growth inhibition in experiment [1] was 89% (active); in experiment [4], 96% (active). The figures for the inhibition in experiment [2] and in experiment [3] were 40% and -8%, respectively. Further, the outcome in experiment [5], in experiment [6], in experiment [7] and in experiment [8] was inactive.

Consider `CC(C)NCC(O)COc1ccc(Cc2ccc(OCC(O)CNC(C)C)cc2)cc1` (stereo not drawn), for which the growth inhibition in experiment [1] was 18%; in experiment [4] it was 100% (active). The inhibition in experiment [2] is -8%; in experiment [3], -5%. The outcome in experiment [5], in experiment [6], in experiment [7] and in experiment [8] was inactive.

On to `Cc1ccc(C(=O)c2oc3ccc4c(C)cc(=O)oc4c3c2C)cc1`, for which the growth inhibition in experiment [1] is 48%; in experiment [4] it was 86% (active). The inhibition is -8% in experiment [2] and 1% in experiment [3]. Further, the result in experiment [5], in experiment [6], in experiment [7] and in experiment [8] was inactive.

For the compound `c1ccc(Oc2ccc(Nc3ccnc4ccc(-c5ccco5)cc34)cc2)cc1`, the growth inhibition in experiment [1] is 32%; in experiment [4], 87% (active). Further, the values for the inhibition in experiment [2] and in experiment [3] were -4% and -1%, respectively. Further, the outcome in experiment [5], in experiment [6], in experiment [7] and in experiment [8] was inactive.

Consider `O=C(CCCC(=O)Nc1ccc(C2=NCCN2)cc1)Nc1ccc(C2=NCCN2)cc1`, for which the growth inhibition in experiment [1] is 81% (active); in experiment [4] it was 91% (active). For the same compound, the results for the inhibition in experiment [2] and in experiment [3] were 3% and 2%, respectively. Moreover, the result in experiment [5], in experiment [6], in experiment [7] and in experiment [8] was inactive.

Take `COc1ccc(CNC2Cc3ccccc3C2)cc1-c1ccc(S(=O)(=O)NCc2cccnc2)s1`: the growth inhibition in experiment [1] was 18%; in experiment [4], 91% (active). Besides, the inhibition was 49% in experiment [2] and 3% in experiment [3]. The outcome in experiment [5], in experiment [6], in experiment [7] and in experiment [8] was inactive.

For `COc1cc(C)c(C(O)CNC(C)CCc2ccccc2)cc1C` (stereo not drawn), the growth inhibition in experiment [1] and in experiment [4] was 98% (active) throughout. Also, the inhibition in experiment [2] was 1%; in experiment [3], -2%. For the same compound, the result in experiment [5], in experiment [6], in experiment [7] and in experiment [8] was inactive.

Take `COc1ccc(CNc2ccnc3cc(OC)ccc23)cc1`: the values for the growth inhibition in experiment [1] and in experiment [4] were 74% (active) and 100% (active), respectively. The inhibition in experiment [2] was 7%; in experiment [3], -7%. Further, the result in experiment [5], in experiment [6], in experiment [7] and in experiment [8] was inactive.

Regarding `Cc1cc2cc(/C=C/C(=O)NC3CCC(CCN4CCc5ccc(C#N)cc5CC4)CC3)ccc2[nH]1` (stereo not drawn), the growth inhibition in experiment [1] was 49%; in experiment [4], 85% (active). In addition, the inhibition is 6% in experiment [2] and -1% in experiment [3]. Moreover, the outcome in experiment [5], in experiment [6], in experiment [7] and in experiment [8] was inactive.

Turning to `COc1cc2nccc(Nc3ccc4c(cnn4Cc4cccc(F)c4)c3)c2cc1OC`, the figures for the growth inhibition in experiment [1] and in experiment [4] were 99% (active) and 101% (active), respectively. Moreover, the values for the inhibition in experiment [2] and in experiment [3] were 29% and -6%, respectively. Also, the outcome in experiment [5], in experiment [6], in experiment [7] and in experiment [8] was inactive.

These data come from PubChem BioAssay.
